These results are taken from PubChem BioAssay AID1745845 (National Center for Advancing Translational Sciences (NCATS), 2022).

Out of some 360,000 compounds screened, about 2,600 (0.72%) were called active. Where a call stands in place of a potency, no number is given. Another 5% or so got no clear call; they are omitted. This is one part of a sample in which actives are shown more often than they occur. Calls follow the shape of the dose curve; as a rule, active = well fitted inhibition curve with a large enough effect; inconclusive = small, poorly fitted or top-dose-only effect; inactive = no such curve, though single readings can be large or run the other way.
Potency is read from the fitted curve at half-maximal effect.

This experiment can be described thus: Primary qHTS for Inhibitors of ATXN expression. Also: nearly all actives have a fitted effect of over 55% in size. As to conditions: HEK-293 ATXN2-luciferase reporter, luminescence, 24 h; series mostly up to 57 µM. Put shortly:
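qHTS (up to 57 uM final) was run with 24 h compound exposure of reporter cells at 37 °C. Each well was multiplexed: SteadyGlo luminescence measured ATXN2-luciferase expression after a fluorogenic Gly-Phe-AFC viability readout (25 uM final).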
(qHTS replaces the single test concentration by a dilution series.)
Consider `CCCCC(O)(CCCC)C(=O)NN(C(=O)CCl)c1ccccc1`, for which the Potency result was “inactive”.
The result for `CC(=O)Nc1ccc(Nc2c3ccccc3nc3ccccc23)cc1` reads 2.51 µM (active); that for `CC(=O)N1CCCc2cc(S(=O)(=O)CCC(=O)N3CCN(c4ccccc4)CC3)ccc21`, “inactive”; that for `Cc1nc2ccccc2nc(C)c1=NOCc1ccc(Cl)cc1Cl`, “inactive”.
For `O=[N+]([O-])c1ccccc1/C=C/CN1CCC(O)CC1`, the Potency result was “inactive”.
In the case of `COCOCCn1cc(CN2CCS(=O)(=O)N(Cc3ccc(-c4cccc(N(C)C)c4)cc3)C(CC(C)C)C2=O)nn1` (stereo not given), the Potency entry was “inactive”.
The result for `COc1ccccc1NC(=O)C1=C(C)Nc2nc(SCC(=O)c3ccc(C)cc3)nn2C1c1ccccc1C` (stereo not given) reads “inactive”; that for `COc1cccc(CNCCc2c[nH]c3ccccc23)c1OCc1ccccc1F`, 20 µM (active).
As for `Cc1ccc2nc(CNC(=O)c3ccccc3)[nH]c2c1`, the Potency result is “inactive”.
The result for `CN1CC[C@H](c2c(O)cc(O)c3c(=O)cc(-c4ccccc4Cl)oc23)[C@H](O)C1` reads 31.6 µM (active).
The result for `CC=CCC=CCCC(=O)[C@H]1O[C@@H]1C(N)=O` reads “inactive”; that for `CCOC(=O)C1CCN(c2nc3c(S(=O)(=O)c4ccc(CC)cc4)nnn3c3ccc(Cl)cc23)CC1`, “inactive”; that for `CO[C@H]1C=CO[C@@]2(C)Oc3c(C)c(O)c4c(O)c(c(/C=N/N5CCN(C)CC5)c(O)c4c3C2=O)NC(=O)/C(C)=C\C=C[C@H](C)[C@H](O)[C@@H](C)[C@@H](O)[C@@H](C)[C@H](OC(C)=O)[C@@H]1C`, “inactive”.
The result for `COc1ccc(CCNC(=O)CCc2ccccc2O)cc1OC` reads “inactive”; that for `COc1ccc(NC(=O)CCC(=O)Nc2cc(OC)c(NC(=O)c3ccco3)cc2OC)c(OC)c1`, “inactive”.
Turning to `Cc1ccc(CNC(=O)CCc2c(C)nc3nc(CNC(=O)OC(C)(C)C)nn3c2C)cc1`, the Potency entry is “inactive”.
As for `Cc1cc(C)cc(NS(=O)(=O)c2cc3c(cc2C)NC(=O)CO3)c1`, the Potency result was “inactive”.
The result for `Cc1cc2ccccc2n1CCNC(=O)c1ccc(F)cc1` reads “inactive”.
On to `COc1ccc(C2CC(c3ccc([N+](=O)[O-])cc3)=NN2C(C)=O)cc1` (stereo not given), for which the Potency entry was “inactive”.
Turning to `CCOC(=O)c1cccc(NC(=O)c2cc(CN3CCCC3)on2)c1`, the Potency result is “inactive”.
The result for `CCOc1ccc(CCNC(=O)c2cc3c(=O)n(C)c4ccccc4c3n2C)cc1` reads “inactive”; that for `CC(C)c1ccc(S(=O)(=O)Nc2ccc(O)c(Sc3nc4ccccc4s3)c2)cc1`, “inactive”; that for `CCC(C)Cn1c(O)cc2nn(-c3nc4ccccc4s3)c(=O)c-2c1C` (stereo not given), 14.1 µM (active).
The result for `CC1CCCCN1S(=O)(=O)c1ccc(F)c(C(=O)Nc2ccccc2C(F)(F)F)c1` (stereo not given) reads “inactive”; that for `COc1cccc(NC(=O)Cn2c(=O)cc(C)c3c(C)nn(-c4cccc(F)c4)c32)c1`, “inactive”.
